HCV inh: qHTS Assay for Inhibitors of Hepatitis C Virus (HCV) | AID 651820, 2012 | Huh7.5.1 HCVcc-Cre infection, luciferase reporter, 44 h | 3.4% of 340,000 active | Potency, µM (top dose mostly 41.8 µM), most hits filed as inhibitors
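Seed cells (1,000/well) for 4 h; treat with compound and infect with HCVcc-Cre, moi about 0.5. Incubate 44 h, then detect luciferase activity.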
AmpC detergent: qHTS Inhibitors of AmpC Beta-Lactamase (assay with detergent); P00811; 0.041% of 370,000 active; AID 485294, 2010; Potency, µM (titrated, usually from 114 µM), actives largely listed as inhibitors; AmpC hydrolysis of nitrocefin, absorbance 480 nm, 0.01% Triton; note: nearly all actives have a fitted effect of over 25% in size
Target sequence (P00811 whole entry, looked up): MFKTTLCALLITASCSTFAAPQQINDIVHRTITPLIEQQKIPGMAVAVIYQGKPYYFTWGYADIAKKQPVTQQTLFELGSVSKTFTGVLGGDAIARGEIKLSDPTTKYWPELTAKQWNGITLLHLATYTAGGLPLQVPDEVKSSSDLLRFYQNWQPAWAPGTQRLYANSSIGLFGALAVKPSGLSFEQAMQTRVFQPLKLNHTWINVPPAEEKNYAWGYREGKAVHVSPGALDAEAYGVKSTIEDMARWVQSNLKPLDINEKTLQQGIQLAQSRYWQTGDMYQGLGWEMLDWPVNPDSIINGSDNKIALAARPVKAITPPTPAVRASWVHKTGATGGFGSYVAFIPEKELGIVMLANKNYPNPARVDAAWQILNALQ
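20 mM phosphate pH 7.0 + 0.01% (detergent screen) or 0.0001% Triton X-100; 5.3 nM AmpC reagent; cpd preinc 15 min RT; nitrocefin (800 uM stock) to start; A480 q20 s × 4 min; Activity was normalised to no-enzyme and no-compound control wells.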
FMDV antiviral: High Throughput Screening for Foot and Mouth Disease Virus Antivirals | FMDV antiviral cell-based qHTS | 1.2% of 410,000 active | Potency, µM (doses to about 57.9 µM), actives largely listed as inhibitors | AID 1159524, 2015; calls by dose curve; tested in HEK293T cells; note: read-out not given here; nearly all actives have a fitted effect of over 45% in size
AmpC inh no detg: qHTS Inhibitors of AmpC Beta-Lactamase (assay without detergent); AmpC nitrocefin hydrolysis, absorbance 480 nm, 0.0001% Triton; 0.52% of 330,000 active; P00811; Potency, µM (series often up to 57.1 µM), usual class: inhibitors; note: nearly all actives have a fitted effect of over 20% in size
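20 mM phosphate pH 7.0 + 0.01% (detergent screen) or 0.0001% Triton X-100; 5.3 nM AmpC reagent; cpd preinc 15 min RT; nitrocefin (800 uM stock) to start; A480 q20 s × 4 min; Activity was normalised to no-enzyme and no-compound control wells.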
HCMV inh: qHTS Assay for inhibitors of the human cytomegalovirus (HCMV); HFF cells, HCMV-luciferase reporter, 72 h; stronger effect = lower value; activity change, negative = inhibition, % at 57.5 µM; 4.5% of 410,000 active; in the data active = activity change below about -60%; inconclusive = no clear call, values can overlap the other calls; inactive = above about -39%
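Two-dose cell screen: HFF monolayers treated with compounds and infected with luciferase-expressing HCMV at 1 PFU/cell, 72 h at 37C, then lysed for luciferase measurement.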
Each line names hits and unclear results; the compound was inactive in the other large screens; ! = repeats disagree. A selection: hits, their analogues and other compounds. The true share with any hit is near 7.3%. Unless noted, calls come from the whole dose curve; as a rule, active = well fitted curve in the direction sought with a large enough effect; inconclusive = small, poorly fitted or top-dose-only effect, or another doubt; inactive = no such curve, though single readings can be large; an effect the other way counts as inactive or inconclusive.

NC(=O)c1ccsc1NC(=O)CSc1nnc(Nc2ccccc2)s1	HCV inh inconclusive, FMDV antiviral inconclusive, AmpC inh no detg 14µM, HCMV inh -63
CS(=O)(=O)c1cc([N+](=O)[O-])c(Sc2nc3ccccc3[nH]2)c([N+](=O)[O-])c1	HCV inh inconclusive, AmpC detergent inconclusive, FMDV antiviral inconclusive, AmpC inh no detg 22µM
CCOc1ccccc1CNC(=O)c1ccc2c(c1)nc1n2CCCCC1	HCMV inh -68 (no result: HCV inh, AmpC inh no detg)
COc1cc2c(cc1OC)C(=NO)CCCC2	none (no result: HCV inh, AmpC detergent, AmpC inh no detg)
COc1ccc(OC)c(/C(C)=N/Nc2ccc(C(=O)O)cc2)c1	HCMV inh -96
COC(=O)c1cc2occc2n1CC(=O)Nc1ccc(C)cc1C	HCV inh inconclusive, HCMV inh -63
C=CCn1c(SCN2C(=O)c3ccccc3C2=O)nc2ccc(Cl)cc2c1=O	FMDV antiviral 16µM
Cc1nn(-c2ccccc2)c(N2CCCC2)c1/C=N/NC(=O)C1CC1	HCV inh inconclusive, HCMV inh -61
CN(c1ccccc1)c1nc(N)c([N+](=O)[O-])c(Nc2cccc(F)c2)n1	HCV inh inconclusive, FMDV antiviral inconclusive
COc1ccc(C(=O)Nn2c(SCC(=O)NCC3CCCO3)nc3ccccc3c2=O)cc1 (stereo not given)	FMDV antiviral 11µM, HCMV inh inconclusive
CCC(C)NS(=O)(=O)c1ccc(N2CCCCS2(=O)=O)cc1 (stereo not given)	none (no result: HCV inh, AmpC inh no detg)
CCn1c(-c2ccccc2F)nc2cc(NC(C)=O)cc(C(=O)N3CCCC3c3nccs3)c21 (stereo not given)	none (no result: HCV inh, AmpC detergent, AmpC inh no detg, HCMV inh)
Cc1ccc(C(=O)Nc2cccc([N+](=O)[O-])c2)cc1S(=O)(=O)Nc1ccc(NC(=O)c2ccccc2)cc1	HCV inh 10µM, HCMV inh -74
COc1cccc(/C=N/NC(N)=S)c1OCc1ccccc1Cl	HCV inh inconclusive, FMDV antiviral inconclusive, HCMV inh -78
Cc1ccc(/C=N/NC(=O)c2ccccc2OCc2ccc(F)cc2)o1	HCV inh 10µM, HCMV inh inconclusive
COc1ccc(-c2c3c(=O)n(C)c(=O)n(C)c3c3n2-c2ccccc2NC3c2ccco2)cc1 (stereo not given)	FMDV antiviral inconclusive (no result: HCV inh, AmpC inh no detg)
CCOC(=O)C1(N(CC)CC)Sc2cc(C)ccc2NC1=O (stereo not given)	HCV inh inconclusive, AmpC detergent inconclusive
COc1ccc2c3c(n(C)c2c1)[C@@H](CO)N(Cc1cc(F)ccc1F)CC31CN(C(C)=O)C1	none (no result: HCV inh, AmpC detergent, FMDV antiviral, AmpC inh no detg)
C=CCNC(=O)C1CCN(c2nc(C)cc(-c3ccccc3)n2)CC1	HCV inh 2.8µM, AmpC detergent inconclusive
COc1ccc2[nH]c3nc(SCC(=O)NNC(=O)c4ccc(OC)c(OC)c4)nnc3c2c1	AmpC detergent inconclusive, FMDV antiviral 7.1µM
Cc1ccccc1OCc1nnc(SCC(=O)Nc2ccc3c(c2)oc2ccccc23)n1C	HCV inh inconclusive, AmpC detergent inconclusive
COc1ccc2c(C)cc(SCn3nnc4ccccc4c3=O)nc2c1	HCMV inh -65
CN1C=Nc2c(ncn2C2CCC(CO)O2)C1O (stereo not given)	none (no result: HCV inh, AmpC detergent, AmpC inh no detg)
CCOC(=O)[C@@H]1[C@H]2COc3ccc(Br)cc3[C@H]2N2C(=O)N(c3ccc(C(F)(F)F)cc3)C(=O)[C@]12C	HCMV inh -75.8 (no result: AmpC detergent)
CCOc1ccc(CNc2ccc(N3CCCC3)cc2)cc1	none
CN(C)C=C1C(=O)N(C2CCCCC2)C(=O)N(C2CCCCC2)C1=O	FMDV antiviral 18µM
O=C(Nc1ccc(N2CCN(C(=O)c3ccccc3)CC2)cc1)c1ccc([N+](=O)[O-])o1	HCV inh inconclusive, FMDV antiviral inconclusive, HCMV inh -101
CN1CCc2nc(SCC(=O)Nc3ccc(OC(F)(F)F)cc3)c(C#N)c(-c3cccs3)c2C1	HCV inh 13µM
C=CCn1cccc(C(=O)Nc2ccc(Cl)cc2)c1=O	HCV inh 11µM
CCCCOc1ccc(C(=O)NCC(=O)NC2CC2)cc1	none
O=c1cc(-c2ccc(O)c(O)c2)oc2ccc3ccccc3c12	HCV inh inconclusive, FMDV antiviral 6.3µM
O=C(Nc1cccc2ncccc12)c1ccc(OCc2ccccc2)cc1	HCV inh 16µM, FMDV antiviral inconclusive, HCMV inh inconclusive
N#Cc1cccc(-c2cncnc2NCc2ccccc2)c1	none (no result: HCV inh, AmpC detergent, AmpC inh no detg, HCMV inh)
COc1ccc(Cl)cc1C1CC(=O)Nc2cc3c(cc21)OCCO3 (stereo not given)	HCMV inh -92.1 (no result: HCV inh, AmpC inh no detg)
Cc1cc(NC(=O)CCCn2ccc([N+](=O)[O-])n2)n(Cc2ccc(F)cc2)n1	HCV inh inconclusive, HCMV inh -84
NC(=O)COC(=O)c1ccc(-c2ccccc2)cc1	HCMV inh -62
COc1cccc(N2CCN(C(=O)c3ccc(CS(=O)c4ccccc4Cl)o3)CC2)c1 (stereo not given)	HCV inh inconclusive, HCMV inh -96
CCOc1cccc(CC(=O)N2CCc3c([nH]c4ccccc34)C2c2ccccc2)c1OCC (stereo not given)	none (no result: HCV inh, AmpC inh no detg)
Cc1ccc(C)c(S(=O)(=O)N2CCN(C(=O)c3ccc(N4CCCC4)c([N+](=O)[O-])c3)CC2)c1	AmpC detergent inconclusive
COc1ccc(-c2cc(CCC(=O)N3CCN(c4cc(C)ccc4C)CC3)on2)cc1	HCV inh inconclusive (no result: AmpC detergent)
COc1ccc(-c2csc(NC(=O)C3=NN(c4ccccc4)C(=O)CC3)n2)cc1	HCV inh 7.1µM, FMDV antiviral 20µM
O=C(OCc1ccc([N+](=O)[O-])cc1Cl)c1cnccn1	none
N#C/C(=C/c1ccc(N2CCCCC2)o1)C(=O)Nc1ccc2ccccc2c1	HCV inh 10µM, AmpC detergent inconclusive, HCMV inh inconclusive
CCN1C(=O)[C@H]2[C@@H](c3ccc(-c4cccc(Cl)c4)c(OC)c3)N[C@@](C)(C(=O)OC)[C@H]2C1=O	none
O=C(Nc1ccc(Cc2ccncc2)cc1)C1CCC(N2C(=O)C3C4C=CC(C4)C3C2=O)CC1 (stereo not given)	HCV inh 8.9µM, HCMV inh -80 (no result: FMDV antiviral)
Cc1ccc(CNc2ccc(N3CCN(C)CC3=O)cc2)cc1	none (no result: HCV inh, AmpC detergent)
CC1CCN(C(=O)c2c(NC(=O)c3ccccc3Cl)sc3c2CCC(C(C)(C)C)C3)CC1 (stereo not given)	none (no result: HCV inh, AmpC inh no detg)
O=C(NC1CCCC1)C(c1ccccn1)N(Cc1ccccc1F)C(=O)c1csnn1 (stereo not given)	none
Nc1nc(-c2ccccc2)c(C(=O)Nc2ccccc2)s1	AmpC detergent inconclusive, HCMV inh -61
O=C(Cn1c(=O)nc(-c2ccccc2)c2ccccc21)NCCc1ccc(Cl)cc1	HCMV inh inconclusive (no result: HCV inh, AmpC inh no detg)
CCCC1NC(=S)N(C2CCCCC2)C1=O (stereo not given)	none
CC1=C(C(=O)N(C(C)C)C(C)C)CC(CC(=O)NCC2CCCCC2)C(=O)N1Cc1ccc(C(C)(C)C)cc1 (stereo not given)	none (no result: HCV inh, AmpC detergent, FMDV antiviral, AmpC inh no detg)
O=S(=O)(c1ccccc1)N1CCN(CC2CC3C=CC2C3)CC1 (stereo not given)	HCMV inh -102
Cc1ccc(CS(=O)(=O)Cc2ccc(C(=O)NCc3cccs3)o2)cc1	AmpC detergent inconclusive, HCMV inh -89
CS(=O)(=O)N1CCCC(c2nc(-c3ccc(S(=O)(=O)NCc4ccccc4)cc3)no2)C1 (stereo not given)	HCV inh inconclusive, FMDV antiviral inconclusive, HCMV inh -95

From PubChem
